Test [1] can be described thus: qHTS RealTime-Glo MT Cell Viability Assay in HepG2 cells - 40 hour (AID 1224870). Also: nearly all actives have a fitted effect of over 50% in size. The method, boiled down: (§1)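 HepG2 cells (600/well) mixed with RealTime-Glo MT reagent, settled 5 h at 37 C/5% CO2 before compound addition. Nonlytic NanoLuc luminescence from viable-cell prosubstrate reduction read repeatedly during 40 h treatment at 37 C.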
The nature of test [2]: A CellTox Green Cytotoxicity Assay to monitor cytotoxicity in HEK293 cells - 40 hour (AID 1224871). Also: nearly all actives have a fitted effect of over 45% in size. Also: potency is read from the fitted curve at half-maximal effect. The method, boiled down: (§2)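 Real-time, in one plate: 600 HEK293 cells/well with dead-cell DNA dye, pinned compound after 5 h, 37 C incubation over 40 h; viable cells give no appreciable fluorescence.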
A short description of test [3]: qHTS RealTime-Glo MT Cell Viability Assay in HEK293 cells - 16 hour (AID 1224872). Also: top concentration of the series differs between compounds; nearly all actives have a fitted effect of over 50% in size. The method in brief:
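Tox21 10K qHTS, HEK293, 600 cells/well, RealTime-Glo reagent co-dispensed with cells; 5 h preincubation, compound by pintool, 37 C, luminescence at 0–40 h.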

Test [4] is described as follows: qHTS RealTime-Glo MT Cell Viability Assay in HepG2 cells - 8 hour (AID 1224873). Also: nearly all actives have a fitted effect of over 55% in size. The method in brief: as §1
In general terms: In qHTS, concentration-response curves come from the screen itself.

Test [5] in a line: qHTS RealTime-Glo MT Cell Viability Assay in HEK293 cells - 40 hour (AID 1224874). Also: nearly all actives have a fitted effect of over 50% in size. Also: potency is read from the fitted curve at half-maximal effect. The following applies: RealTime-Glo luminescence; max response: stronger effect = lower value. The method, boiled down:
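Kinetic, non-lysing viability readout. Seed HEK293 (600/well) with reagent, incubate 5 h at 37 C/5% CO2, pin 23 nL compound in DMSO, incubate at 37 C, read luminescence at 0, 8, 16, 24, 32, 40 h.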

A short description of test [6]: A CellTox Green Cytotoxicity Assay to monitor cytotoxicity in HEK293 cells - 24 hour (AID 1224875). Also: series mostly up to about 77 µM; nearly all actives have a fitted effect of over 45% in size. The method in brief: as §2
Test [7] can be described thus: A CellTox Green Cytotoxicity Assay to monitor cytotoxicity in HepG2 cells - 16 hour (AID 1224876). Also: nearly all actives have a fitted effect of over 45% in size. Also: potency is read from the fitted curve at half-maximal effect. The method in brief: (§3)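 Cytotoxicity was tracked as dead-cell DNA fluorescence in HepG2 cells treated with test compounds at 37 C; each time-point value comes from one kinetic series spanning 0, 8, 16, 24, 32 and 40 h.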
Test [8] can be described thus: qHTS RealTime-Glo MT Cell Viability Assay in HepG2 cells - 32 hour (AID 1224877). Also: nearly all actives have a fitted effect of over 55% in size. The method, boiled down: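 Cells + NanoLuc/prosubstrate dispensed (600 cells/well) → 5 h at 37 C/5% CO2 → compounds in DMSO transferred → 40 h incubation at 37 C, luminescence read at 0, 8, 16, 24, 32, 40 h.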
A short description of test [9]: A CellTox Green Cytotoxicity Assay to monitor cytotoxicity in HepG2 cells - 24 hour (AID 1224878). Also: nearly all actives have a fitted effect of over 45% in size. Also: potency is read from the fitted curve at half-maximal effect. The method in brief: as §3
The nature of test [10]: A CellTox Green Cytotoxicity Assay to monitor cytotoxicity in HepG2 cells - 40 hour (AID 1224879). Also: nearly all actives have a fitted effect of over 40% in size. Also: potency is read from the fitted curve at half-maximal effect. The method in brief: as §3

SMILES strings stand for the structures. “And” between values parts separate entries of the source, which are not always exact repeats. Equal entries are not always repeated. Records with an inconclusive call do not appear. A structure can be active in one record and inactive in another. The source made the active and inactive calls. Calls follow the shape of the dose curve; as a rule, active = well fitted curve in the direction sought with a large enough effect in the repeat runs; inconclusive = weak or mixed curves; inactive = no such curve, though single readings can be large; an effect the other way counts as inactive or inconclusive.
% is scaled to controls: 0 for no effect and ±100 for the full control effect.

Take `O=C(O)COc1ccccc1`: the compound was classed as inactive in test [1], in test [3], in test [4] and in test [8]. The Potency entry in test [2], in test [6], in test [7], in test [9] and in test [10] was “inactive” in each case. For the same compound, the max response in test [5] was -2.67% (inactive) and 2.52% (inactive) and 5.65% (inactive).
With `Cc1ccccc1N`, the result in test [1], in test [3], in [4] and in test [8] was inactive. The Potency result in [2], in test [6], in test [7], in test [9] and in [10] was “inactive” throughout.
With `CC12CC1(C)C(=O)N(c1cc(Cl)cc(Cl)c1)C2=O` (stereo not drawn), the outcome in test [1], in [3], in test [4] and in test [8] was inactive. Moreover, the Potency result in test [2], in test [6], in [7], in test [9] and in [10] was “inactive” throughout. In test [5], the max response is 1.77% (inactive) and 7.9% (inactive).
Turning to `C/C=C/c1ccc2c(c1)OCO2`, the compound was called inactive in test [1], in [3], in [4] and in test [8]. For the same compound, the Potency result in test [2], in test [6], in [7], in [9] and in test [10] was “inactive” in each case. For the same compound, in test [5], the max response is -5.98% (inactive) and -4.01% (inactive).
Take `CC(C)(C)C(=O)CCl`: the result in [1], in [3] and in test [8] was inactive. Moreover, the Potency entry in test [2], in test [6], in test [7], in [9] and in test [10] was “inactive” in each case. The max response in test [5] is 4.78% (inactive) and -0.671% (inactive).
With `C[C@]12CC[C@H](O)CC1=CC[C@@H]1[C@@H]2CC[C@]2(C)C(=O)CC[C@@H]12`, the compound was called inactive in test [1], in [3], in [4] and in test [8]. Besides, the Potency result was “inactive and 43.6 µM (active)” in test [2]; 49 µM (active) and inactive in [10]. Moreover, the max response in test [5] is -15.5% (inactive). Also, the Potency entry in [6], in test [7] and in test [9] was “inactive” each time.
`[N-]=[N+]=CC(=O)OC[C@H](N)C(=O)O`: the call in test [1], in [3], in [4] and in [8] was inactive. The Potency entry in test [2] and in test [6] was “inactive” throughout. Moreover, the max response in test [5] was 8.97% (inactive) and 11.4% (inactive). For the same compound, the Potency was 27.5 µM (active) and inactive in [7]; 24.5 µM (active) and inactive in test [9]; 43.6 µM (active) and inactive in test [10].
Turning to `Cc1cccc(N)c1`, the result in test [1], in test [3], in [4] and in [8] was inactive. For the same compound, the Potency result in [2], in [6], in test [7], in [9] and in [10] was “inactive” in each case. In [5], the max response is 6.61% (inactive) and 3.01% (inactive).
Regarding `Oc1c(Br)cc(Br)cc1Br`, the call in [1], in test [3], in [4] and in test [8] was inactive. Moreover, the Potency result in test [2], in [6], in [7], in test [9] and in test [10] was “inactive” throughout. For the same compound, the max response in test [5] is -1.22% (inactive).
As for `CCCCCCCCCCCCCCCCCC(=O)O`, the compound was classed as inactive in test [1], in [3], in test [4] and in test [8]. The Potency entry in [2], in [6], in [7], in [9] and in test [10] was “inactive” throughout. In addition, the max response in test [5] was 2.01% (inactive) and -1.45% (inactive) and 0.984% (inactive).
Take `C[C@H]1C(=O)O[C@@H]2CCN3CC=C(COC(=O)[C@](C)(O)[C@]1(C)O)[C@H]23`: the compound was classed as inactive in [1], in test [3] and in test [8]. Moreover, the Potency result in test [2], in test [6], in test [7], in test [9] and in test [10] was “inactive” in each case. Also, the max response in test [5] was -22.4% (inactive) and -7.52% (inactive) and -7.78% (inactive).
Regarding `O=C/C=C/c1ccccc1`, the compound was classed as inactive in test [1], in test [3], in [4] and in test [8]. Moreover, the Potency result in test [2], in [6], in test [7], in [9] and in test [10] was “inactive” each time. Also, in test [5], the max response is -0.971% (inactive) and 11.8% (inactive) and 2.22% (inactive).
On to `CNC(=O)O/N=C/C(C)(C)S(C)(=O)=O`, for which the compound was called inactive in test [1], in test [3] and in test [8]. The Potency entry in test [2], in test [6], in test [7], in [9] and in [10] was “inactive” each time. In test [5], the max response was 3.09% (inactive) and 0.619% (inactive).
As to `O=C(O)CCCc1ccc(N(CCCl)CCCl)cc1`, the result in test [1], in test [3], in test [4] and in test [8] was inactive. Besides, the Potency entry in test [2], in test [6], in test [7], in test [9] and in [10] was “inactive” each time.
Take `COS(=O)(=O)OC`: the result in test [1], in test [3] and in [8] was inactive. In addition, the Potency result in [2], in test [6], in test [7], in test [9] and in test [10] was “inactive” in each case. Besides, in [5], the max response was 1.63% (inactive) and 22.3% (inactive).
Take `N#Cc1ccccn1`: the result in test [1], in test [3], in test [4] and in [8] was inactive. Further, the Potency result in [2], in [6], in [7], in [9] and in test [10] was “inactive” each time. In addition, in test [5], the max response was -0.449% (inactive) and 4.77% (inactive).
For `CCOP(=S)(OCC)Oc1cc(C)nc(C(C)C)n1`, the compound was classed as inactive in [1], in test [3], in test [4] and in test [8]. For the same compound, the Potency entry in test [2], in test [6], in test [7] and in test [9] was “inactive” throughout. For the same compound, the max response in test [5] is 2.72% (inactive) and 7.6% (inactive) and 1.58% (inactive). Besides, the Potency entry in test [10] was “inactive and 24.5 µM (active)”.
For the compound `CN(C)C(=O)C(c1ccccc1)c1ccccc1`, the call in test [1], in test [3] and in test [8] was inactive. In addition, the Potency entry in [2], in test [6], in test [7], in [9] and in test [10] was “inactive” in each case. For the same compound, in test [5], the max response is 1.04% (inactive) and -0.357% (inactive).
On to `COc1cc(-c2ccc(N)c(OC)c2)ccc1N`, for which the compound was classed as inactive in test [1], in [3] and in test [8]. The Potency result in test [2], in test [6], in [7], in test [9] and in test [10] was “inactive” each time. The Potency in test [5] is 37.1 µM (active). Further, the max response in [5] is -23.4% (inactive) and -26.2% (inactive).
As to `CN(C)CCC#N`, the compound was called inactive in test [1], in [3], in test [4] and in test [8]. Moreover, the Potency entry in test [2], in test [6], in [7], in [9] and in [10] was “inactive” throughout. In addition, the max response in test [5] is 6.53% (inactive) and 12.6% (inactive).

These data come from PubChem BioAssay (Tox21).
